Outcome and AC50 data for 18 compounds are collected here from PubChem BioAssay (EPA / NIEHS).

Where “and” joins values, the source holds several entries; their conditions need not be identical. Identical values can stand only once. Records with an inconclusive call do not appear. Some compounds were tested as several samples or in several runs, with calls that do not always agree. Calls of active or inactive are those of the source. The calls were made as follows, unless noted: active = hit-call score of the fitted dose curve at least 0.9, where 1 is the maximum; inactive = score below 0.9.

Read-out in assay [1]: Interleukin-8 (IL8), CXCL8 (gene 3576)
Briefly: BSK_3C_IL8: BioMAP Diversity Plus: 3C Assay for Interleukin-8 (IL8) Biomarker Activity (AID 2283020). Conditions: primary human endothelial cells (HUVEC); actives raise or lower the signal. In outline:
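IL-8 was measured by ELISA in HUVEC cultures 24 h after chemical dosing, with gain or loss of signal fitted relative to DMSO. Parallel SRB total-protein staining tracked overt cytotoxicity.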

Read-out in assay [2]: Monokine induced gamma interferon (MIG), CXCL9 (gene 4283)
Briefly: BSK_3C_MIG: BioMAP Diversity Plus: 3C Assay for Monokine induced gamma interferon (MIG) Biomarker Activity (AID 2283021).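 As to AC50: MIG protein level measured by immunoassay in the treated endothelial cultures.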 The note with it: primary human endothelial cells (HUVEC); actives raise or lower the signal. In a few lines:
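ELISA measurement of MIG in human umbilical vein endothelial cells 24 h after treatment. Cytotoxicity tracked by SRB staining in parallel cultures; gain or loss of signal fitted relative to DMSO.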

For assay [3], the target named is human Vitamin D Receptor (VDR), VDR (gene 7421) (UniProt P11473). The experiment in a line: ATG_VDR_TRANS: Attagene TRANS-FACTORIAL HepG2 Assay for human Vitamin D Receptor (VDR) (AID 2283022; active = hit-call score of the fitted dose curve at least 0.9, where 1 is the maximum). In outline:
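HepG2 cells were transiently transfected with multiple GAL4-UAS reporter units, so signal reflects exogenous chimeric receptor-Gal4 activity. After 24 h compound exposure, reporter mRNA was measured by RT-PCR, fluorescent labelling and capillary electrophoresis, fitted for gain of signal versus DMSO.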

Assay [4] can be described thus: BSK_3C_SRB: Viability Assessment in the BioMAP Diversity Plus: 3C Assay (AID 2283023).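 Also: fitted both ways against DMSO so a hit may be signal rise or drop.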 The note with it: primary human endothelial cells (HUVEC). In a few lines: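 Primary human umbilical vein endothelial cells in the 3C system were read 24 h after compound dosing. Total protein was stained with 0.1% sulforhodamine B after 10% TCA fixation and read at 560 nm, with bidirectional fitting against DMSO as baseline.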

Read-out in assay [5]: Matrix Metallopeptidase 1 (MMP1), MMP1 (gene 4312)
The experiment in a line: BSK_BE3C_MMP1: BioMAP Diversity Plus: BE3C Assay for Matrix Metallopeptidase 1 (MMP1) Biomarker Activity (AID 2283024). The note with it: primary human bronchial epithelial cells; actives raise or lower the signal. In a few lines: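 ELISA measurement of MMP-1 after 24 h compound exposure of primary human bronchial epithelial cells. Changes in either direction fitted relative to DMSO; parallel SRB staining checked overt cytotoxicity.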

Read-out in assay [6]: Pselectin, SELP (gene 6403)
Briefly: BSK_4H_Pselectin: BioMAP Diversity Plus: 4H Assay for Pselectin Biomarker Activity (AID 2283026). Conditions: primary human endothelial cells (HUVEC); actives raise or lower the signal. In a few lines:
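ELISA of surface P-selectin on HUVEC, 24 h after dosing, with parallel SRB staining (0.1% after 10% TCA fixation, 560 nm) for overt cytotoxicity. Activity fitted in both directions relative to DMSO.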

Assay [7] is described as follows: BSK_4H_SRB: Viability Assessment in the BioMAP Diversity Plus: 4H Assay (AID 2283027).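 Also: cells exposed to compound for 24 h before staining.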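 As to AC50: curves fitted both ways versus DMSO so AC50 may be loss or gain.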 The note with it: primary human endothelial cells (HUVEC). In outline: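 HUVEC, 24 h post-dose; 10% TCA fix, 0.1% SRB stain, A560 nm. Total protein = overt cytotoxicity, parallel to biomarker read. Bidirectional fit vs DMSO baseline.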
Assay [8] is described as follows: BSK_BE3C_SRB: Viability Assessment in the BioMAP Diversity Plus: BE3C Assay (AID 2283028).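 As to AC50: fitted both ways so AC50 may mark signal gain or loss versus DMSO.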 The note with it: primary human bronchial epithelial cells. In a few lines:
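Human primary bronchial epithelial cells were exposed to test chemicals for 24 h. Total protein in parallel cultures was then measured by staining with 0.1% sulforhodamine B after 10% TCA fixation, with absorbance read at 560 nm. Activity was fitted bidirectionally against DMSO.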

Read-out in assay [9]: Thrombomodulin, THBD (gene 7056)
The experiment in a line: BSK_3C_Thrombomodulin: BioMAP Diversity Plus: 3C Assay for Thrombomodulin Biomarker Activity (AID 2283029). Conditions: primary human endothelial cells (HUVEC); actives raise or lower the signal. In outline:
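ELISA measurement of thrombomodulin on HUVEC surface 24 h after chemical dosing; activity fitted in both directions relative to DMSO vehicle.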

A short description of assay [10]: BSK_3C_Vis: BioMAP Diversity Plus: 3C Assay for Morphology Visualization (AID 2283025).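 Also: fitted both ways so gain or loss versus DMSO counts.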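 As to AC50: light microscopy image of cell morphology used as background control.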 The note with it: primary human endothelial cells (HUVEC). In outline:
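Light-microscopy visualization of HUVEC cultures at 24 h post-treatment, with DMSO as baseline for bidirectional fitting.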

human Vitamin D Receptor (VDR), VDR (gene 7421), sequence (P11473 whole entry, looked up, the tested form may be a part): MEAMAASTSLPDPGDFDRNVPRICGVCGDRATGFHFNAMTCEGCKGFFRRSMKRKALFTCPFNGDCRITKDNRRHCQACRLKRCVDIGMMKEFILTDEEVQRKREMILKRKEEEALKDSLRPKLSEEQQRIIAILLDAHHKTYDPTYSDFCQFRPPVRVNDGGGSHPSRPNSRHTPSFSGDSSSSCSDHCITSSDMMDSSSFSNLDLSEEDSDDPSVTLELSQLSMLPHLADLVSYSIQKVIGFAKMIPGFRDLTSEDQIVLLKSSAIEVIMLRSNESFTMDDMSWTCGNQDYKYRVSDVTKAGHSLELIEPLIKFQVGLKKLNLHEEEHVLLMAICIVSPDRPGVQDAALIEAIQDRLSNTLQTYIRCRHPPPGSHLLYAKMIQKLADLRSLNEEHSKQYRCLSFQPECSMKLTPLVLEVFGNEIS

With `NCC(F)(F)C(F)(F)C(F)(F)C(F)(F)C(F)(F)C(F)(F)C(F)(F)C(F)(F)F`, the outcome in assay [1], in assay [2], in [3], in assay [4], in [5] and in assay [6] was inactive. In addition, the outcome in assay [7], in assay [8] and in assay [9] was inactive.

On to `O=C(Cl)C(F)(F)C(F)(F)C(F)(F)C(F)(F)C(F)(F)C(F)(F)C(F)(F)F`, for which the outcome in [1], in [2], in assay [3], in [4], in [5] and in [6] was inactive. Besides, the result in assay [7], in [8] and in assay [9] was inactive. Also, the AC50 in [5] was 6 µM (active) and 24 µM (active).

In the case of `CCN(CCO)S(=O)(=O)C(F)(F)C(F)(F)C(F)(F)C(F)(F)C(F)(F)C(F)(F)C(F)(F)C(F)(F)F`, the half-maximal activity concentration (AC50) was 13.7 µM (active) in [1]; 27.6 µM (active) and 17.8 µM (active) in assay [4]; 4.15 µM (active) in assay [5]; 19.1 µM (active) in assay [6]; 45.8 µM (active) and 40.1 µM (active) in [7]; 44.5 µM (active) and 37.2 µM (active) in assay [8]. In addition, in assay [9], the half-maximal activity concentration (AC50) was 12.6 µM (active) and 21.8 µM (active). Moreover, the result in [1], in [2], in assay [3], in assay [5] and in assay [6] was inactive.

As to `Brc1nc2ccccc2s1`, the outcome in assay [1], in [2], in [3], in [4], in [5] and in assay [10] was inactive. The outcome in [6], in assay [7], in assay [8] and in assay [9] was inactive.

On to `O=C1C=CC(=O)N1c1ccc(Cc2ccc(N3C(=O)C=CC3=O)cc2)cc1`, for which the half-maximal activity concentration (AC50) in assay [1] is 7.33 µM (active); in assay [2], 12 µM (active); in assay [4], 11.5 µM (active); in assay [5], 4.99 µM (active); in assay [10], 5.63 µM (active); in assay [6], 7.11 µM (active). In addition, the values for the concentration at half-maximal activity (AC50) in [7], in assay [8] and in assay [9] were 12.1 µM (active), 3.04 µM (active) and 11.3 µM (active), respectively. For the same compound, the compound was classed as inactive in [3].

With `FC(F)(F)C(F)(F)C(F)(F)C(F)(F)C(F)(F)C(F)(F)C(F)(F)CCI`, the result in [1], in assay [2], in assay [3], in assay [4], in assay [5] and in [6] was inactive. For the same compound, the outcome in assay [7], in assay [8] and in [9] was inactive.

As to `CCN(CC)c1ccc(N=Nc2ccccc2)cc1`, the AC50 is 20 µM (active) in [1]; 12.1 µM (active) in assay [4]; 8.8 µM (active) in assay [10]; 11.3 µM (active) in [6]; 20 µM (active) in [7]. In addition, the outcome in assay [2], in assay [3], in [5], in assay [8] and in assay [9] was inactive.

`Cc1cc(O)c(C(C)(C)C)cc1C(C)(C)C`: the AC50 in [1] was 2.73 µM (active); in [2], 11.5 µM (active); in [4], 3.99 µM (active); in assay [5], 9.45 µM (active); in assay [10], 12.5 µM (active); in assay [6], 5.32 µM (active). The half-maximal activity concentration (AC50) is 4.77 µM (active) in [7], 5.9 µM (active) in [8] and 4.96 µM (active) in assay [9]. In addition, the compound was called inactive in assay [3].

Consider `CC1=CC2C3C=CC(C3)C2C1C` (configuration not stated), for which the outcome in [1], in [2], in [3], in assay [4], in assay [5] and in assay [10] was inactive. Further, the outcome in [6], in [7], in assay [8] and in assay [9] was inactive.

Turning to `FC(F)(F)C(F)(F)C(F)(F)C(F)(F)C(F)(F)C(F)(F)CC[Si](Cl)(Cl)Cl`, the result in assay [1], in [2], in assay [3], in assay [4], in [5] and in [6] was inactive. The outcome in assay [7], in assay [8] and in assay [9] was inactive.

For the compound `O=C(O)CCC(F)(F)C(F)(F)C(F)(F)C(F)(F)C(F)(F)C(F)(F)C(F)(F)F`, the result in assay [1], in assay [2], in assay [3], in assay [4], in [6] and in assay [7] was inactive. Moreover, the outcome in assay [8] and in [9] was inactive. In addition, the AC50 in assay [5] is 3.33 µM (active) and 3.8 µM (active).

With `CNS(=O)(=O)C(F)(F)C(F)(F)C(F)(F)C(F)(F)C(F)(F)C(F)(F)C(F)(F)C(F)(F)F`, the result in assay [1], in [2], in assay [3], in assay [4], in assay [5] and in [6] was inactive. Further, the outcome in [7], in assay [8] and in assay [9] was inactive. Moreover, the half-maximal activity concentration (AC50) in [7] was 29.8 µM (active).

On to `OCC(O)CC(F)(F)C(F)(F)C(F)(F)C(F)(F)C(F)(F)C(F)(F)C(F)(F)C(F)(F)F` (configuration not stated), for which the outcome in [1], in assay [2], in assay [3], in [4], in [5] and in assay [6] was inactive. In addition, the result in [7], in assay [8] and in [9] was inactive.

In the case of `COC(F)(C(F)F)C(F)(F)F` (configuration not stated), the result in assay [1], in assay [2], in assay [3], in assay [4], in [5] and in [6] was inactive. Moreover, the result in [7], in assay [8] and in assay [9] was inactive.

With `O=C(O)C(F)(F)C(F)(F)C(F)(F)C(F)(F)C(F)(F)C(F)(F)C(F)F`, the half-maximal activity concentration (AC50) in assay [1] was 30 µM (active); in assay [5] it was 12 µM (active). For the same compound, the outcome in assay [1], in assay [2], in assay [3], in assay [4], in assay [5] and in [6] was inactive. Also, the result in assay [7], in assay [8] and in [9] was inactive.

Turning to `FC(F)(F)C(F)(F)C(F)(F)CC1CO1` (configuration not stated), the outcome in assay [1], in assay [2], in assay [3], in [4], in assay [5] and in [6] was inactive. In addition, the outcome in [7], in assay [8] and in assay [9] was inactive. In addition, the concentration at half-maximal activity (AC50) in assay [5] was 26.3 µM (active).

As to `OCCCCC(F)(F)C(F)(F)C(F)(F)C(F)(F)F`, the result in assay [1], in assay [2], in assay [3], in [4], in assay [5] and in assay [6] was inactive. Besides, the outcome in [7], in assay [8] and in assay [9] was inactive.

`O=C(O)C(F)(F)C(F)(F)C(F)(F)OC(F)(F)F`: the result in assay [1], in assay [2], in assay [3], in [4], in [5] and in assay [6] was inactive. In addition, the result in assay [7], in [8] and in assay [9] was inactive. Moreover, the AC50 was 37.3 µM (active) in assay [5] and 5.95 µM (active) in assay [9].
